# TSHR antag: blocks TSH signaling through the human TSH receptor; P16473; TSHR-expressing cells, TSH-stimulated cAMP HTRF, 2 h; active compounds read low; activity change, negative = inhibition, % at 11.5 µM; 0.2% of 330,000 active; AID 504810;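 active = activity change below a set negative limit, meaning inhibition stronger than a set level, cut at about -70% in these data; inconclusive = activity change between two set negative limits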
# Target sequence (P16473 whole entry, looked up): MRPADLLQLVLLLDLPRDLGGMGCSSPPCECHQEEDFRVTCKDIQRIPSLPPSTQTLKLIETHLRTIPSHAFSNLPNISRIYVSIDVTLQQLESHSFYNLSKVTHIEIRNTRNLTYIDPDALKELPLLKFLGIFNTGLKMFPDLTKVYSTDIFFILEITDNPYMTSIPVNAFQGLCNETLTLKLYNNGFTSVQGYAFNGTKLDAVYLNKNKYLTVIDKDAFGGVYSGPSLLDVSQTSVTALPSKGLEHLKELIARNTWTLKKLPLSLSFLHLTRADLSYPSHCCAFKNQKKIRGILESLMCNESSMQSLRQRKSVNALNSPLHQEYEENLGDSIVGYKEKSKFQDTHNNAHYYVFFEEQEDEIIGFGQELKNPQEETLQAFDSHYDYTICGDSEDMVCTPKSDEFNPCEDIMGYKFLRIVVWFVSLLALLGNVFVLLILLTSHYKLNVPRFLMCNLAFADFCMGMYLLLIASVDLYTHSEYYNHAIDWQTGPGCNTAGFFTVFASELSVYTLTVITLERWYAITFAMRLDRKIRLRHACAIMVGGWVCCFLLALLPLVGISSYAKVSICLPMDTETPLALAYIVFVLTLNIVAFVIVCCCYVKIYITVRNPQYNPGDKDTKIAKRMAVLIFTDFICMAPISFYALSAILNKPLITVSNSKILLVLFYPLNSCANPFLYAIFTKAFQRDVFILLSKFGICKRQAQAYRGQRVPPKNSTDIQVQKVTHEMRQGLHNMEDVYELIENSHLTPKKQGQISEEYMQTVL
#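 TSHR-expressing cells were treated with compounds, then stimulated with TSH at EC80 (4nM final) for 2 hours at 37 deg C. Cellular cAMP was measured by HTRF competition between lysate cAMP and cAMP-d2 for a cryptate-labelled anti-cAMP antibody.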
# ELG1 DNA repair: blocks ELG1-dependent DNA repair in HEK293T cells | AID 504467 | Potency, µM (series often up to 46.1 µM), usual class: inhibitors | 2.3% of 330,000 active | HEK293T ELG1-luciferase reporter, luminescence, 16 h; DNA damage induced by 5-fluorouridine; also: nearly all actives have a fitted effect of over 55% in size
#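 Luminescence from the luciferase reporter, measured 30 min after ONE-Glo reagent at room temperature, was the read-out. Beforehand, 2,000 cells per well were exposed for 16 hr at 37 °C to 5-fluorouridine together with compound or vehicle.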
# Gal4-VP16 FLuc: counter-screen for ROR gamma inhibitors: Gal4-VP16 reporter | Drosophila S2 Gal4-VP16 UAS-luciferase, luminescence, 20 h | Potency, µM (highest dose often 53.6 µM), usual class: inhibitors | 3.5% of 310,000 active;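 also: Gal4-VP16 expression switched on by copper sulfate through the metallothionein promoter; nearly all actives have a fitted effect of over 50% in size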
# RORgamma inh: ROR gamma (mouse) transcription inhibition; P51450; Drosophila S2 Gal4-RORgamma UAS-luciferase reporter, 20 h; Potency, µM (top dose mostly 53.6 µM), most hits filed as inhibitors; 5.4% of 310,000 active; also: nearly all actives have a fitted effect of over 60% in size
#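 Compounds are pin-transferred onto Drosophila Schneider cells expressing a copper-inducible Gal4–ROR gamma transactivation domain fusion. After 1 hr, copper sulfate is added to 700 uM final; luciferase is read 20 hr later.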
# Coupling enz: inhibits coupling enzyme system, counter-screen for aldolase hits. 0.67% of 290,000 active. coupling enzyme system counterscreen, AmpLite Red fluorescence. activity change, negative = inhibition, % at 58.2 µM, hits read low; in the data active = activity change below about -30%
#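 Counterscreen lacking aldolase: glyceraldehyde-3-phosphate coupling-enzyme reagent preincubated 10 min at RT with compound (at 57.5 uM final), then substrate/coupling system with AmpLite Red added; fluorescence read at 525/598 nm after 20 min RT.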
# Numbers stand for hits; . = inactive; ? = inconclusive; / = not tested or not shown; ! = not confirmed by another sample; [ ] = another dose, or the depositor's remark. Hits are enriched below; roughly 8% of the tested compounds scored in any of these assays. Unless noted, calls follow the shape of the dose curve; as a rule, active = well fitted curve in the direction sought with a large enough effect; inconclusive = small, poorly fitted or top-dose-only effect, or another doubt; inactive = no such curve, though single readings can be large; an effect the other way counts as inactive or inconclusive.
SMILES,TSHR antag,ELG1 DNA repair,Gal4-VP16 FLuc,RORgamma inh,Coupling enz
O=C(CCC1CCN(C(=O)c2ccccc2Cl)CC1)NCc1ccc(F)cc1,.,.,.,.,.
CCN(CC(=O)Nc1cc(Cl)ccc1C)C(=O)CCc1nc2ccccc2c(=O)[nH]1,.,.,/,/,/
CC(C)Cn1c(-c2ccc(Br)cc2)c[nH]c1=S,.,.,1.58µM,0.631µM,.
Cc1oc(-c2ccc3c(c2)OCCO3)cc1C(=O)NC(CCC(=O)O)C(=O)O (stereo unspecified),.,?,.,?,.
Cc1ccc(-n2c(C)nc3c(cnn3-c3ccccc3Cl)c2=O)cc1C,.,.,.,.,.
CC(C)Oc1ccc(C(=O)NCC(=O)N2CCN(S(=O)(=O)/C=C/c3ccccc3)CC2)cc1,.,?,/,/,/
CC(=O)C1=C(c2cccc([N+](=O)[O-])c2)N(C(C)=O)n2c(C)nnc2S1,.,?,?,5µM,.
CC(C)C(=O)N1CCN(c2ccc(NC(=S)NC(=O)c3cc4ccccc4o3)cc2)CC1,.,?,?,5µM,/
CC(C)(C)C(C(=O)Oc1ccccc1)c1ccccc1 (stereo unspecified),.,?,/,/,/
O=C(NC1CCN(Cc2ccc(F)cc2)CC1)c1ccccc1,.,.,.,.,.
COc1ccc(Cn2c(=O)sc3ccccc3c2=O)cc1,.,.,.,.,.
CC(C(=O)Nc1ccccc1F)N1CCN(S(=O)(=O)c2ccc(C(F)(F)F)cc2)CC1 (stereo unspecified),.,.,/,/,/
COC(=O)c1ccccc1NC(=S)NC(NC(=O)c1ccccc1[N+](=O)[O-])C(Cl)(Cl)Cl (stereo unspecified),.,.,?,12.6µM,.
CC(=O)[C@H]1[C@@H]2C(=O)N(c3cccc(Cl)c3)C(=O)[C@@H]2[C@H]2c3ccccc3C=CN21,.,.,.,.,-36
O=C(NC(=S)Nc1ccc(N2CCOCC2)cc1)c1ccc(Cl)cc1,.,.,7.1µM,4µM,.
CC(=O)Nc1ccc(S(=O)(=O)N2CCN(c3ccc([N+](=O)[O-])cc3)CC2)cc1,.,?,.,?,.
CCC[C@H](NC(=O)[C@H](CC(C)C)N(C)C(=O)CNC(=O)[C@@H](NC(=O)[C@H](Cc1ccccc1)NC(=O)[C@H](CCCCN)NC(=O)[C@@H](N)CC(=O)O)C(C)C)C(N)=O,/,/,.,.,.
CCN(CC(=O)Nc1ccc(NC(C)=O)cc1)C(=O)CCCSc1nc2ccccc2[nH]1,.,.,/,/,/
O=C(Nc1ccc(N2CCCCC2)cc1)c1ccccn1,.,?,2µM,1.3µM,.
COCc1c(C(=O)NCCOc2ccc(Cl)cc2)oc2ccccc12,.,.,/,/,/
CCCNC(=O)OC[C@@H]1O[C@H](CCO/N=C\c2ccc(C(=O)N3[C@H](c4ccc(C)cc4)[C@@H](C)CC[C@H]3C(=O)OC)cc2)C=C[C@@H]1Oc1ccc(OC)cc1,/,/,.[10 µM],.[10 µM],.
C=CCNC(=O)/C(C#N)=C/c1c(N2CCN(c3ccccc3)CC2)nc2c(C)cccn2c1=O,.,.,.,.,.
Fc1ccc(NCc2n[nH]c(=S)n2Cc2ccccc2)cc1,.,.,.,4.5µM,.
Cc1ccccc1N1C(=O)c2cccc3c(N(C)CCO)ccc(c23)C1=O,.,?,.,11.2µM,.
Cc1cc(OCCN2CCN(S(=O)(=O)c3ccccc3F)CC2)ccc1C(C)C,.,.,/,/,/
SMILES,TSHR antag,ELG1 DNA repair,Gal4-VP16 FLuc,RORgamma inh,Coupling enz
CC(=O)c1cccc(NS(=O)(=O)c2ccc(NC(=O)N3CCCCC3)cc2)c1,.,.,10µM,.,.
COC(=O)[C@]1(Cc2ccccc2)N[C@H](CN(C)C(=O)C2CCCCC2)[C@@H]2C(=O)N(C)C(=O)[C@@H]21,.,.,/,/,/
O=C(CSCc1ccccc1Br)NNC(=S)NCc1ccco1,.,.,10µM,?,.
Cc1cc(Br)cc(/C=N/NC(=O)c2ccc3c(c2)OCO3)c1O,.,?,3.55µM,2.51µM,.
Cc1ccc(OCCn2cnc3cc([N+](=O)[O-])ccc3c2=O)cc1,.,20.6µM,.,.,.
COc1ccc(NC(=O)[C@@H]2[C@@H]3C(=O)N(C4CCCCC4)C(=O)[C@@H]3C3c4ccccc4C=CN32)cc1 (stereo partly specified),.,?,.,.,-31
COc1ccc(C(=O)CCS(=O)(=O)c2ccc(C)cc2)cc1OC,.,.,4.5µM,2.8µM,.
O=C(NC(=S)Nc1ccccc1)c1ccc(-c2ccccc2)cc1,.,?,4.5µM,3.5µM,.
COc1cc(/C=N/NC(=O)c2ccc3c(c2)OCO3)ccc1O,.,?,7.08µM,8.91µM,.
CS(=O)(=O)Nc1cccc(-c2cncnc2Nc2ccc(F)cc2)c1,/,/,.,.,.
CC(=O)Nc1ccc(N=NC2C(=O)N(C(N)=S)N=C2C)cc1 (stereo unspecified),.,?,8.9µM,5µM,.
CCc1ccc(/C=N\NC(=O)c2ccc(Br)o2)s1,.,?,5µM,1.6µM,.
COc1ccc2c(c1)C(=O)[C@H](OC(=O)NCCOc1ccccc1)[C@@H](c1ccc(OC)c(Br)c1)O2,/,/,.,.,.
COCCNc1nnc(SCC(=O)NC2CCCCC2)s1,.,.,/,/,/
COc1ccc(-c2csc(CCn3nc(C)cc3C)n2)cc1,.,.,?,10µM,.
CN(C)C(=O)/C(=C\c1ccc(-c2cccc([N+](=O)[O-])c2)o1)NC(=O)c1ccccc1,.,20.6µM,.,.,.
CCCC(=O)Nc1nn(C)c2nc3c(C)cccc3cc12,.,.,.,.,.
Oc1cc2c(cc1O)C1c3ccc(O)c(O)c3OCC1(O)C2 (stereo unspecified),.,.,12.6µM!,?,-72.1!
O=C(Cc1cccc2ccccc12)Nc1nc2ccccc2[nH]1,.,.,8.9µM,7.9µM,.
CCOc1ccccc1-n1c(=S)sc2c(=O)n(-c3ccc(F)cc3)c(SCC(=O)O)nc21,-71,.,.,.,.
CCCCCn1nc(C(=O)N2CCc3ccccc32)c2ccccc2c1=O,.,11.2µM,/,/,/
CCOc1ccc(N2C(=O)CC(Sc3ncccn3)C2=O)cc1 (stereo unspecified),.,.,?,?,.
C=CCc1ccc(OCCn2cccc2C=O)c(OC)c1,.,?,0.562µM,0.631µM,.
Cc1cc(C)c2c(=O)n(CC(=O)NCCCN3CCN(c4ccccc4F)CC3)sc2n1,.,?,5µM,3.5µM,.
NC(CC(=O)Nc1ccc(Oc2cc(F)c(F)cc2Br)cc1)C(=O)O (stereo unspecified),/,/,.,.,.
SMILES,TSHR antag,ELG1 DNA repair,Gal4-VP16 FLuc,RORgamma inh,Coupling enz
O=C(NCCn1cccn1)C1CCC(=O)N(CCc2ccccc2)C1 (stereo unspecified),.,.,.,.,/
O=C(CSc1ccccc1)Nc1ccc(Cl)c(S(=O)(=O)N2CCOCC2)c1,.,13µM,/,/,/
C=C(C)CN(CC)c1nc(N)c2c(N)nc3c(c2c1C#N)CC(=O)N3C12CC3CC(CC(C3)C1)C2,.,?,.,.,.
COc1cc(/C=N/NC(=S)Nc2cccc(Cl)c2C)ccc1OCC(=O)N1CC(C)OC(C)C1 (stereo unspecified),.,?,2.5µM,1.6µM,.
C/C(=N\NC(=S)NCc1ccccc1)c1ccc(C#N)cc1,.,.,7.08µM,2.82µM,.
COc1ccc(C(=O)O/N=C(\N)Cc2ccc(Cl)c(Cl)c2)cc1OC,.,18µM,6.3µM,?,.
Cc1cc(C(=O)Cn2cnc3cc(F)ccc3c2=O)c(C)n1C1CC1,.,?,/,/,/

# Source: PubChem BioAssay (National Center for Advancing Translational Sciences (NCATS))
